# D2 PAM-1 = human D2 receptor positive allosteric modulation; potentiation, % (no concentration beside the values); DiscoveRx D2 beta-arrestin cells, luminescence, 90 min; 100% = 57 uM dopamine signal; hit rate 0.23% among 360,000; P14416; in the data active = potentiation above about 50%; inconclusive = mostly about 30% to 49%
#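 PathHunter D2 cells, attached overnight at 37 deg C, received compound in DMSO plus dopamine at EC20 (50 nM final) for 90 min at 37 deg C. Beta-arrestin recruitment was read as luminescence after 1 h with detection reagent at ambient temperature.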
# D2 PAM-2 = positively modulates the human D2 dopamine receptor allosterically. P14416. HEK293 T-REx D2, calcium flux, EC20 dopamine potentiation. potentiation, % at 10 µM. hit rate 0.34% among 340,000;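 active = potentiation over 3 SD above the plate norm, cut at about 30% in these data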; also: 0% is about no effect
#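 Potentiation of an EC20 dopamine calcium response is measured in a force-coupled, tetracycline-inducible Hek293 Trex D2 line. Compound-only kinetic reads over 180 s flag agonists before dopamine addition.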
# D2 ag-1 = activates the human D2 dopamine receptor; P14416; HEK293 T-REx D2 cells, calcium flux agonist mode; activation, % at 2 µM; hit rate 0.53% among 340,000; AID 485358;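 active = activation over 3 SD above normal in the single-dose calcium agonist read, cut at about 30% in these data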; also: 0% is about no effect
#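 In this primary screen, compounds producing a positive calcium signal within 180 s of addition to tetracycline-induced, force-coupled HEK293 Trex D2 cells are flagged; cells are dye-loaded with a no-wash calcium kit beforehand.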
# D2 antag = antagonizes the human D2 dopamine receptor; P14416; HEK293 TREx D2 cells, calcium flux, dopamine EC80; inhibition, % at 10 µM; hit rate 2% among 340,000; AID 485344; in the data active = inhibition above about 30%; inactive = below that, where a call was filed; also: 0% is about no effect
#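 Read-out: kinetic calcium fluorescence (1 cycle/s) in inducible HEK293 T-REx D2 cells after an EC80 dopamine addition that followed 180 s compound preincubation. Loss of the dopamine response indicates antagonism.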
# D2 ag-2 = activates the human D2 dopamine receptor; hit rate 0.084% among 360,000; DiscoveRx PathHunter D2 beta-arrestin, luminescence, 90 min; 100% = 57 uM dopamine signal; P14416; activation, % (test concentration not listed); AID 624465; in the data active = activation above about 40%; inconclusive = between about 15% and that limit
#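 DiscoveRx PathHunter D2 beta-arrestin cells (2,100/well) attached overnight, then compound-stimulated 90 min at 37 C in HBSS/10 mM HEPES/0.1% Tween-20 buffer; beta-galactosidase complementation read by luminescence after 1 h at ambient temperature. Dopamine 57 uM final (EC100) as control.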
# D3 ag = confirmation of human D3 dopamine receptor agonists, beta-arrestin | shares compounds with D2 ag-1 | DiscoveRx D3 beta-arrestin cells, luminescence, 90 min | Potency, µM (top dose mostly 76.9 µM), inactives show top-dose activation, most hits filed as activators | hit rate 4% among 2,300 | AID 720506;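 also: potency is read from the fitted curve at half-maximal effect; 100% = dopamine control response; nearly all actives have a fitted effect of over 70% in size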
# Target sequence (P35462 whole entry, looked up): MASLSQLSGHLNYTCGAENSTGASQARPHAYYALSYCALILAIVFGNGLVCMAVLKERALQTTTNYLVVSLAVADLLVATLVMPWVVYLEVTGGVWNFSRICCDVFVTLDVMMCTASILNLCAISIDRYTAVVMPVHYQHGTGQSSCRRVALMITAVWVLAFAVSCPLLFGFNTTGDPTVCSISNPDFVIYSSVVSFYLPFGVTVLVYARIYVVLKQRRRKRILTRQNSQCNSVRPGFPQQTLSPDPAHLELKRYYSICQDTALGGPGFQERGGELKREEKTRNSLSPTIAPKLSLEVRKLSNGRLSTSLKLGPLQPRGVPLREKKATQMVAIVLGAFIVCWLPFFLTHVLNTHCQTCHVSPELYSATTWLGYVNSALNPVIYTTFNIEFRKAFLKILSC
# D2 ag-3 = activates human D2 dopamine receptor in D3 counterscreen | shares compounds with D2 ag-1 | DiscoveRx PathHunter D2 beta-arrestin, luminescence, 90 min; response scale: percent relative to full dopamine signal | Potency, µM (top dose mostly 76.9 µM), for inactives: at the highest dose activation, most hits filed as activators | hit rate 5.9% among 2,300; also: potency is read from the fitted curve at half-maximal effect; % of control where 0% means no effect; nearly all actives have a fitted effect of over 70% in size
# Active calls of the source: *; ? = inconclusive; / = no result given. The list is not random: actives were taken first. Their share in the collection is about 2.4%. Unless noted, calls follow the shape of the dose curve; as a rule, active = well fitted activation curve with a large enough effect; inconclusive = small, poorly fitted or top-dose-only effect; inactive = flat fitted curve, though single readings scatter.
SMILES,D2 PAM-1,D2 PAM-2,D2 ag-1,D2 antag,D2 ag-2,D3 ag,D2 ag-3
COc1ccc(CC(=O)Nc2nncs2)cc1OC,11.1,-5.1,1.1,-7.6,0.8,/,/
N#Cc1c(/N=C/c2ccc(-c3ccc(C(=O)O)c(Cl)c3)o2)sc2c1CCCC2,14.5,-11.8,45.3*,-3.5,?,39.8µM*,?
CCCCc1nn2c(=O)cc(COC(=O)c3ccc(NC(=O)C4CCCCC4)cc3)nc2s1,/,8.9,2.3,/,/,/,/
COc1ccccc1OCCn1c(COc2cc(C)ccc2C)nc2ccccc21,/,-1.7,0.3,/,/,/,/
CC(NC(=O)c1ccc2c(c1)OCO2)C(c1cccs1)N1CCN(c2ccccc2)CC1 (stereo unspecified),-1.3,-24.2,42.8*,-7.5,-1.8,0.0%,2.8%
COc1ccc(NC(=O)c2c(NCc3ccc(C)o3)sc3c2CCC(C)C3)cc1 (stereo unspecified),/,6.5,-1.9,/,/,/,/
NC(=O)c1ccc(NC(=O)CN2CCN(C(=O)c3ccco3)CC2)cc1,-1.2,/,/,/,12.5,?,?
COc1ccc([N+](=O)[O-])cc1NC(=O)CCN1CCN(c2ccccc2OC)CC1,-33.5,-26.9,65.8*,101.1*,2.5,-6.5%,7.4%
O=C(N/N=C/C(Br)=C/c1ccccc1)c1ccncc1,-24.7,-1.1,-0.2,12.4,-1.3,/,/
COCc1cc(C)nc2sc3c(c12)NC(c1ccc(O)cc1)N(c1ccc(OC)cc1)C3=O (stereo unspecified),/,5.1,1.5,/,/,/,/
Cc1cc(-c2ccc(C)c(S(=O)(=O)NCCCN3CCN(c4ccccc4)CC3)c2)on1,-8.1,-27.6,71.9*,73.4*,11.4,?,?
Fc1ccccc1N1CCN(Cc2cccnc2)CC1,1.4,-21.3,73.4*,67.7*,?,?,?
CCOC(=O)Cn1c(=O)oc2cc(S(=O)(=O)Nc3cc(OC)cc(OC)c3)ccc21,/,0.3,0.7,/,/,/,/
O=C(NC1CCCC1)c1ccc2c(c1)N(Cc1ccccc1)CCS2,2.6,-3.9,-0.1,-5.8,1.7,/,/
COc1ccccc1OCC(=O)NNC(=O)c1cccs1,5.7,5.1,-0.1,-2.8,-3.3,/,/
Cc1ccc(-c2nc3ccccc3c(=O)n2O)cc1,0.7,21.8,-0.4,-10.8,-5.4,/,/
CCC(C)n1c(NC(=O)c2ccccc2)c(C#N)c2nc3ccccc3nc21 (stereo unspecified),-11.2,-7.4,-0.1,-5.5,-5.5,/,/
COc1ccc(-c2c(-c3cc(OC)cc(OC)c3)n(C)c3ccc(-c4ccc5[nH]ccc5c4)cc23)cc1,-6.9,14.1,/,/,-3.0,3.5%,3.9%
O=C(CC1NCCc2ccccc21)Nc1ccccc1Cl (stereo unspecified),-17.3,-11.4,11.6,-16.6,-0.7,-7.2%,-5.8%
Cc1cc(-c2ccccc2)nc2cc(C(=O)Nc3cc(C(F)(F)F)ccc3Cl)nn12,/,-4.8,0.8,/,/,/,/
NC(=O)c1ccc(NC(=O)CSc2nnc(C3CC3)n2C2CC2)cc1,1.8,/,/,/,3.3,/,/
CC(C)(C)SCCNC(=O)c1ccc(CN2CCc3ccccc3C2)cc1,-13.3,-18.6,33.7*,9.9,0.9,-20.5%,3.1%
CCC(CC)C(=O)Nc1ccc2nc(SCC(=O)N3CCOCC3)sc2c1,/,-2.0,0.0,/,/,/,/
CCc1nc2nc(C)cc(Nc3cc(C)ccc3C)n2n1,/,/,-0.9,/,/,/,/
CCOc1ccccc1N1CCN(Cc2ccc(Br)s2)CC1,-5.1,-24.8,/,/,1.8,-5.8%,3.8%
SMILES,D2 PAM-1,D2 PAM-2,D2 ag-1,D2 antag,D2 ag-2,D3 ag,D2 ag-3
O=C(Cn1c(=O)c2cccn2c2ccc(F)cc21)NCCCN1CCN(c2ccccc2F)CC1,-33.8,-19.2,78.9*,81.8*,?,4.4%,?
CCCNC(=O)Cn1nc(-c2ccc(OC)cc2)c2cnc3ccc(F)cc3c21,/,8.6,/,/,/,/,/
Cc1ccccc1OCCC(=O)OCC(=O)NNC(=O)c1cccs1,-3.6,/,/,/,5.6,-5.4%,4.4%
CN(Cc1ccc(Cl)cc1)C(=O)c1ccccc1SCC(=O)N1CCCC1,-26.0,-1.0,/,/,-9.9,-1.8%,-2.0%
CNC(=S)Nc1cc2oc3ccccc3c2cc1OC,7.4,-18.9,57.1*,13.8,2.3,-1.9%,16.5%
CCc1ccc(S(=O)(=O)NCCc2csc3nc(-c4ccccc4)nn23)s1,/,2.9,0.2,/,/,/,/
Cc1ccc(NC(=O)CN2C(=O)CSc3ccc(S(=O)(=O)N(C)C)cc32)cc1C,/,5.9,0.5,/,/,/,/
O=C(/C=C/c1ccco1)N1CCCC(c2ccccc2)C1 (stereo unspecified),2.9,-13.2,57.4*,55.8*,-0.5,12.3%,9.3%
Cc1ccc(CCNC(=O)CCN2N=C(c3ccc(C)cc3)CCC2=O)cc1,/,9.0,/,/,/,/,/
O=C1CCN(CCCc2ccccc2)CCN1[C@H](CO)c1ccccc1,-15.5,7.7,0.0,22.6,0.1,?,19.6%
COc1ccc(Oc2cc(C)c3ccccc3n2)cc1,?,-19.0,43.9*,44.6*,?,?,?
CC(Sc1nc2ccccc2[nH]1)C(=O)Nc1ccc2c(c1)OCCO2 (stereo unspecified),-16.4,-8.4,0.5,65.8*,-2.4,-11.8%,-4.9%
O=C(CCCC(=O)OCC(=O)c1ccc(Cl)cc1Cl)Nc1cc(C(F)(F)F)ccc1Cl,-40.3,-10.9,0.7,19.4,-10.8,/,/
O=C(O)CCc1nc2ccccc2c(=O)[nH]1,-4.7,-14.9,28.6,20.8,-1.5,-20.8%,-3.9%
O=[N+]([O-])c1ccc(CN2CCN(c3ccccc3)CC2)o1,2.6,-8.0,-0.5,-16.2,4.1,3.8%,1.9%
CC(C)CC(=O)N1CCN(Cc2ccc3c(c2)OCO3)CC1,9.8,-24.0,79.8*,29.2,?,-11.3%,?
CN(C)c1ccc(C#Cc2ccc3cc(CCO)oc(=O)c3c2)cc1,-4.8,-4.2,-1.2,-12.2,-1.3,12.4%,2.7%
Cc1ccc(C(=O)CN2CCN(c3ccccn3)CC2)c(C)c1,4.4,/,/,/,?,?,?
Cc1nc2nc(C)c(CCC(=O)NCCCN3CCN(c4cccc(Cl)c4)CC3)c(C)n2n1,-16.0,-13.9,75.4*,72.6*,?,9.6%,?
Cc1ccc(-c2nc3cc(NC(=O)C(C)C)ccc3o2)cc1,-10.6,-8.1,-1.4,2.8,-0.7,/,/
CS(=O)(=O)N1CCc2cc(C(=O)Nc3cccc(F)c3)ccc21,/,4.9,/,/,/,/,/
